# In publication PMC11006913:
# What was measured:
# Test in all cases: PBM; 200 nM protein, PBS
# Details in all cases: dsDNA, one strand shown
# [1] = target: HOXA4 (Homo sapiens, UniProt Q00056 201-287, W262R)
# [2] = target: HOXA4 (Homo sapiens, UniProt Q00056 201-287)
# [3] = target: HOXC9 (Homo sapiens, UniProt P31274 178-260, K195R)
# [4] = target: ALX4 (Homo sapiens, UniProt Q9H161 200-286)
# [5] = target: ALX4 (Homo sapiens, UniProt Q9H161 200-286, Q225E)
# [6] = target: HOXC9 (Homo sapiens, UniProt P31274 178-260)
# [7] = target: MSX2 (Homo sapiens, UniProt P35548 130-214, R199I)
# [8] = target: HOXC9 (Homo sapiens, UniProt P31274 178-260, R193K)
# [9] = target: MSX2 (Homo sapiens, UniProt P35548 130-214)
# [10] = target: HOXC9 (Homo sapiens, UniProt P31274 178-260, R222W)
# [11] = target: MSX2 (Homo sapiens, UniProt P35548 130-214, F161Y)
# [12] = target: PRRX1 (Homo sapiens, UniProt P54821 80-166, F113S)
# [13] = target: PRRX1 (Homo sapiens, UniProt P54821 80-166)
# [14] = target: HOXB6 (Homo sapiens, UniProt P17509 132-218, K202E)
# [15] = target: ALX3 (Homo sapiens, UniProt O95076 139-225, N203Q)
# [16] = target: ALX3 (Homo sapiens, UniProt O95076 139-225)
# [17] = target: ALX3 (Homo sapiens, UniProt O95076 139-225, N203S)
# [18] = target: HOXB6 (Homo sapiens, UniProt P17509 132-218)
# [19] = target: HOXC10 (Homo sapiens, UniProt Q9NYD6 254-340, K271E)
# [20] = target: ALX3 (Homo sapiens, UniProt O95076 139-225, L168Q)
# [21] = target: ALX3 (Homo sapiens, UniProt O95076 139-225, L168V)
# [22] = target: ALX1 (Homo sapiens, UniProt Q15699 118-204, L144V)
# [23] = target: ALX1 (Homo sapiens, UniProt Q15699 118-204, L144R)
# [24] = target: ALX1 (Homo sapiens, UniProt Q15699 118-204)
# [25] = target: HOXD13 (Homo sapiens, UniProt P35453 263-343, T313R)
# [26] = target: HOXD13 (Homo sapiens, UniProt P35453 263-343)
# [27] = target: PROP1 (Homo sapiens, UniProt O75360 56-141)
# [28] = target: PROP1 (Homo sapiens, UniProt O75360 56-141, R99H)
# [29] = target: HOXD13 (Homo sapiens, UniProt P35453 263-343, T313A)
# [30] = target: PROP1 (Homo sapiens, UniProt O75360 56-141, F88S)
# PROP1 (Homo sapiens, UniProt O75360 56-141, F88S), sequence (O75360 56-141 F88S): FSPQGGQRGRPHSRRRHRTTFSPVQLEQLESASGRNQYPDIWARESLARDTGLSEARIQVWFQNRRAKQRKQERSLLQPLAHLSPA
# HOXD13 (Homo sapiens, UniProt P35453 263-343, T313R), sequence (P35453 263-343 T313R): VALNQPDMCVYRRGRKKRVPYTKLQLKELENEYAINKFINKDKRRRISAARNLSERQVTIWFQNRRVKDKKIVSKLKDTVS
# HOXD13 (Homo sapiens, UniProt P35453 263-343, T313A), sequence (P35453 263-343 T313A): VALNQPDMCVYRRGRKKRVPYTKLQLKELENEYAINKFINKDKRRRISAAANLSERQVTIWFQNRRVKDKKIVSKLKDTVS
# PRRX1 (Homo sapiens, UniProt P54821 80-166, F113S), sequence (P54821 80-166 F113S): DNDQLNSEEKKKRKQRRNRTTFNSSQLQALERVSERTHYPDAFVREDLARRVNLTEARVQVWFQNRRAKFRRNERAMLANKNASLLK
# HOXC9 (Homo sapiens, UniProt P31274 178-260, R193K), sequence (P31274 178-260 R193K): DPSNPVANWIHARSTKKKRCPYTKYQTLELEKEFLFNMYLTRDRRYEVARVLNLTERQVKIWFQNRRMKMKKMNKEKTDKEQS
# HOXC9 (Homo sapiens, UniProt P31274 178-260), sequence (P31274 178-260): as the sequence (P31274 178-260 R193K) above, with K16R counted along it
# HOXC9 (Homo sapiens, UniProt P31274 178-260, K195R), sequence (P31274 178-260 K195R): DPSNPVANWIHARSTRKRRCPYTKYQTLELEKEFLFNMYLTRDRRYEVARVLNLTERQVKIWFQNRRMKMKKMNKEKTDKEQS
# HOXD13 (Homo sapiens, UniProt P35453 263-343), sequence (P35453 263-343): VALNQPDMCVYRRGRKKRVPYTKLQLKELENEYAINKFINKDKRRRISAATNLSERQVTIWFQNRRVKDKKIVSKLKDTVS
# HOXC9 (Homo sapiens, UniProt P31274 178-260, R222W), sequence (P31274 178-260 R222W): as the sequence (P31274 178-260 R193K) above, with K16R, R45W counted along it
# ALX4 (Homo sapiens, UniProt Q9H161 200-286, Q225E), sequence (Q9H161 200-286 Q225E): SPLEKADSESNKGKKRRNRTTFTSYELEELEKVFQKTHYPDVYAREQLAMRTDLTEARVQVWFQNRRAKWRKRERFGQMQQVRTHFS
# ALX3 (Homo sapiens, UniProt O95076 139-225), sequence (O95076 139-225): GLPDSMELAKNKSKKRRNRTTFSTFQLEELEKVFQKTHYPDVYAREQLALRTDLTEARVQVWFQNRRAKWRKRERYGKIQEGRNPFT
# HOXA4 (Homo sapiens, UniProt Q00056 201-287), sequence (Q00056 201-287): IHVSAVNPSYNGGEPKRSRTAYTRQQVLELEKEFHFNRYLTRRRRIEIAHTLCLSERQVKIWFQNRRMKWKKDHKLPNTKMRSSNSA
# ALX3 (Homo sapiens, UniProt O95076 139-225, L168V), sequence (O95076 139-225 L168V): as the sequence (O95076 139-225) above, with L30V counted along it
# PRRX1 (Homo sapiens, UniProt P54821 80-166), sequence (P54821 80-166): as the sequence (P54821 80-166 F113S) above, with S34F counted along it
# ALX3 (Homo sapiens, UniProt O95076 139-225, L168Q), sequence (O95076 139-225 L168Q): as the sequence (O95076 139-225) above, with L30Q counted along it
# HOXA4 (Homo sapiens, UniProt Q00056 201-287, W262R), sequence (Q00056 201-287 W262R): as the sequence (Q00056 201-287) above, with W62R counted along it
# ALX3 (Homo sapiens, UniProt O95076 139-225, N203Q), sequence (O95076 139-225 N203Q): as the sequence (O95076 139-225) above, with N65Q counted along it
# PROP1 (Homo sapiens, UniProt O75360 56-141), sequence (O75360 56-141): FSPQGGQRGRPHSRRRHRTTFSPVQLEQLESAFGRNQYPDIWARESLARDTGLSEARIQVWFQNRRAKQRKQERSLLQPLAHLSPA
# PROP1 (Homo sapiens, UniProt O75360 56-141, R99H), sequence (O75360 56-141 R99H): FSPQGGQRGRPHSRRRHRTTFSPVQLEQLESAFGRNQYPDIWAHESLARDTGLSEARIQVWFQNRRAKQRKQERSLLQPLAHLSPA
# ALX3 (Homo sapiens, UniProt O95076 139-225, N203S), sequence (O95076 139-225 N203S): as the sequence (O95076 139-225) above, with N65S counted along it
# ALX4 (Homo sapiens, UniProt Q9H161 200-286), sequence (Q9H161 200-286): as the sequence (Q9H161 200-286 Q225E) above, with E26Q counted along it
# ALX1 (Homo sapiens, UniProt Q15699 118-204), sequence (Q15699 118-204): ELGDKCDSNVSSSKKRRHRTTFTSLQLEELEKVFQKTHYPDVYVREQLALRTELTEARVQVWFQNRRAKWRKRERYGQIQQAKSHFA
# MSX2 (Homo sapiens, UniProt P35548 130-214, R199I), sequence (P35548 130-214 R199I): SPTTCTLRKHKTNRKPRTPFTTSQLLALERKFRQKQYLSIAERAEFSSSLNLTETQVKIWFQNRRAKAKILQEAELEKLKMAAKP
# MSX2 (Homo sapiens, UniProt P35548 130-214, F161Y), sequence (P35548 130-214 F161Y): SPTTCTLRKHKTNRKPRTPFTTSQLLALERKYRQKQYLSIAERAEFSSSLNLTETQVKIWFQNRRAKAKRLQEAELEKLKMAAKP
# HOXC10, sequence (Q9NYD6 254-340 K271E): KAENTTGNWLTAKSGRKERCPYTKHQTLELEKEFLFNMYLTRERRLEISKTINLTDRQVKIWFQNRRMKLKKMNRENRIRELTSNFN
# ALX1 (Homo sapiens, UniProt Q15699 118-204, L144R), sequence (Q15699 118-204 L144R): as the sequence (Q15699 118-204) above, with L27R counted along it
# HOXB6 (Homo sapiens, UniProt P17509 132-218, K202E), sequence (P17509 132-218 K202E): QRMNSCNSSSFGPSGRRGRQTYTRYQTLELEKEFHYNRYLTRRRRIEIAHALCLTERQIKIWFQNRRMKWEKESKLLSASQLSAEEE
# MSX2 (Homo sapiens, UniProt P35548 130-214), sequence (P35548 130-214): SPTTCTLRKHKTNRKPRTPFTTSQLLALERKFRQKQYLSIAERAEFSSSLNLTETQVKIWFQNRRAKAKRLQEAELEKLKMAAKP
# ALX1 (Homo sapiens, UniProt Q15699 118-204, L144V), sequence (Q15699 118-204 L144V): as the sequence (Q15699 118-204) above, with L27V counted along it
# HOXB6 (Homo sapiens, UniProt P17509 132-218), sequence (P17509 132-218): as the sequence (P17509 132-218 K202E) above, with E71K counted along it
sequence,measurement,setting,value
CTAATCTA,binding signal,[1],"10.3 upbm affinity estimate (log intensity, higher = more binding, comparable within an allelic series)"
same,binding signal,[2],"12 upbm affinity estimate (log intensity, higher = more binding, comparable within an allelic series)"
TGATGACA,binding signal,[1],"10.2 upbm affinity estimate (log intensity, higher = more binding, comparable within an allelic series)"
same,binding signal,[2],"11.8 upbm affinity estimate (log intensity, higher = more binding, comparable within an allelic series)"
CGCGGTGC,binding signal,[3],"9.77 upbm affinity estimate (log intensity, higher = more binding, comparable within an allelic series)"
same,binding signal,[4],"8.05 upbm affinity estimate (log intensity, higher = more binding, comparable within an allelic series)"
same,binding signal,[5],"8.13 upbm affinity estimate (log intensity, higher = more binding, comparable within an allelic series)"
same,binding signal,[6],"9.77 upbm affinity estimate (log intensity, higher = more binding, comparable within an allelic series)"
same,binding signal,[7],"9.6 upbm affinity estimate (log intensity, higher = more binding, comparable within an allelic series)"
same,binding signal,[8],"9.76 upbm affinity estimate (log intensity, higher = more binding, comparable within an allelic series)"
same,binding signal,[9],"9.52 upbm affinity estimate (log intensity, higher = more binding, comparable within an allelic series)"
same,binding signal,[10],"9.74 upbm affinity estimate (log intensity, higher = more binding, comparable within an allelic series)"
same,binding signal,[11],"9.68 upbm affinity estimate (log intensity, higher = more binding, comparable within an allelic series)"
ATATTGAC,binding signal,[3],"11.1 upbm affinity estimate (log intensity, higher = more binding, comparable within an allelic series)"
same,binding signal,[12],"10.1 upbm affinity estimate (log intensity, higher = more binding, comparable within an allelic series)"
same,binding signal,[6],"11.1 upbm affinity estimate (log intensity, higher = more binding, comparable within an allelic series)"
same,binding signal,[8],"11.1 upbm affinity estimate (log intensity, higher = more binding, comparable within an allelic series)"
same,binding signal,[13],"11.4 upbm affinity estimate (log intensity, higher = more binding, comparable within an allelic series)"
GCCCGAGC,binding signal,[3],"9.54 upbm affinity estimate (log intensity, higher = more binding, comparable within an allelic series)"
same,binding signal,[4],"8.18 upbm affinity estimate (log intensity, higher = more binding, comparable within an allelic series)"
same,binding signal,[5],"8.13 upbm affinity estimate (log intensity, higher = more binding, comparable within an allelic series)"
same,binding signal,[6],"9.62 upbm affinity estimate (log intensity, higher = more binding, comparable within an allelic series)"
same,binding signal,[8],"9.44 upbm affinity estimate (log intensity, higher = more binding, comparable within an allelic series)"
same,binding signal,[10],"9.78 upbm affinity estimate (log intensity, higher = more binding, comparable within an allelic series)"
TAAGATGA,binding signal,[3],"10.9 upbm affinity estimate (log intensity, higher = more binding, comparable within an allelic series)"
same,binding signal,[14],"9.54 upbm affinity estimate (log intensity, higher = more binding, comparable within an allelic series)"
same,binding signal,[6],"10.7 upbm affinity estimate (log intensity, higher = more binding, comparable within an allelic series)"
same,binding signal,[15],"8.17 upbm affinity estimate (log intensity, higher = more binding, comparable within an allelic series)"
same,binding signal,[8],"10.9 upbm affinity estimate (log intensity, higher = more binding, comparable within an allelic series)"
same,binding signal,[16],"9.17 upbm affinity estimate (log intensity, higher = more binding, comparable within an allelic series)"
same,binding signal,[10],"10.2 upbm affinity estimate (log intensity, higher = more binding, comparable within an allelic series)"
same,binding signal,[17],"8.25 upbm affinity estimate (log intensity, higher = more binding, comparable within an allelic series)"
same,binding signal,[18],"10.1 upbm affinity estimate (log intensity, higher = more binding, comparable within an allelic series)"
AATTAAAA,binding signal,[3],"12.5 upbm affinity estimate (log intensity, higher = more binding, comparable within an allelic series)"
same,binding signal,[12],"11.2 upbm affinity estimate (log intensity, higher = more binding, comparable within an allelic series)"
same,binding signal,[5],"12.8 upbm affinity estimate (log intensity, higher = more binding, comparable within an allelic series)"
same,binding signal,[19],"11.8 upbm affinity estimate (log intensity, higher = more binding, comparable within an allelic series)"
same,binding signal,[20],"10.3 upbm affinity estimate (log intensity, higher = more binding, comparable within an allelic series)"
same,binding signal,[21],"9.86 upbm affinity estimate (log intensity, higher = more binding, comparable within an allelic series)"
CAGACGGC,binding signal,[3],"9.46 upbm affinity estimate (log intensity, higher = more binding, comparable within an allelic series)"
same,binding signal,[12],"9.13 upbm affinity estimate (log intensity, higher = more binding, comparable within an allelic series)"
same,binding signal,[6],"9.65 upbm affinity estimate (log intensity, higher = more binding, comparable within an allelic series)"
same,binding signal,[22],"6.56 upbm affinity estimate (log intensity, higher = more binding, comparable within an allelic series)"
same,binding signal,[8],"9.48 upbm affinity estimate (log intensity, higher = more binding, comparable within an allelic series)"
same,binding signal,[23],"6.52 upbm affinity estimate (log intensity, higher = more binding, comparable within an allelic series)"
same,binding signal,[10],"9.64 upbm affinity estimate (log intensity, higher = more binding, comparable within an allelic series)"
same,binding signal,[24],"6.59 upbm affinity estimate (log intensity, higher = more binding, comparable within an allelic series)"
same,binding signal,[13],"9.37 upbm affinity estimate (log intensity, higher = more binding, comparable within an allelic series)"
CCCCCCTC,binding signal,[3],"9.44 upbm affinity estimate (log intensity, higher = more binding, comparable within an allelic series)"
same,binding signal,[6],"9.34 upbm affinity estimate (log intensity, higher = more binding, comparable within an allelic series)"
same,binding signal,[15],"7.49 upbm affinity estimate (log intensity, higher = more binding, comparable within an allelic series)"
same,binding signal,[25],"8.92 upbm affinity estimate (log intensity, higher = more binding, comparable within an allelic series)"
same,binding signal,[8],"9.54 upbm affinity estimate (log intensity, higher = more binding, comparable within an allelic series)"
same,binding signal,[26],"9.09 upbm affinity estimate (log intensity, higher = more binding, comparable within an allelic series)"
same,binding signal,[16],"7.67 upbm affinity estimate (log intensity, higher = more binding, comparable within an allelic series)"
same,binding signal,[27],"6.57 upbm affinity estimate (log intensity, higher = more binding, comparable within an allelic series)"
same,binding signal,[28],"6.41 upbm affinity estimate (log intensity, higher = more binding, comparable within an allelic series)"
same,binding signal,[20],"7.57 upbm affinity estimate (log intensity, higher = more binding, comparable within an allelic series)"
same,binding signal,[29],"9.19 upbm affinity estimate (log intensity, higher = more binding, comparable within an allelic series)"
same,binding signal,[10],"9.27 upbm affinity estimate (log intensity, higher = more binding, comparable within an allelic series)"
same,binding signal,[21],"7.44 upbm affinity estimate (log intensity, higher = more binding, comparable within an allelic series)"
same,binding signal,[30],"5.9 upbm affinity estimate (log intensity, higher = more binding, comparable within an allelic series)"
same,binding signal,[17],"7.51 upbm affinity estimate (log intensity, higher = more binding, comparable within an allelic series)"
TAAAGTGA,binding signal,[3],"11.3 upbm affinity estimate (log intensity, higher = more binding, comparable within an allelic series)"
same,binding signal,[6],"11.4 upbm affinity estimate (log intensity, higher = more binding, comparable within an allelic series)"
same,binding signal,[8],"11.4 upbm affinity estimate (log intensity, higher = more binding, comparable within an allelic series)"
GGAGAACC,binding signal,[3],"9.48 upbm affinity estimate (log intensity, higher = more binding, comparable within an allelic series)"
same,binding signal,[6],"9.62 upbm affinity estimate (log intensity, higher = more binding, comparable within an allelic series)"
same,binding signal,[25],"9.57 upbm affinity estimate (log intensity, higher = more binding, comparable within an allelic series)"
same,binding signal,[8],"9.52 upbm affinity estimate (log intensity, higher = more binding, comparable within an allelic series)"
same,binding signal,[26],"9.46 upbm affinity estimate (log intensity, higher = more binding, comparable within an allelic series)"
same,binding signal,[29],"9.73 upbm affinity estimate (log intensity, higher = more binding, comparable within an allelic series)"
same,binding signal,[10],"9.79 upbm affinity estimate (log intensity, higher = more binding, comparable within an allelic series)"
AGCCGTGG,binding signal,[3],"9.64 upbm affinity estimate (log intensity, higher = more binding, comparable within an allelic series)"
same,binding signal,[6],"9.68 upbm affinity estimate (log intensity, higher = more binding, comparable within an allelic series)"
same,binding signal,[25],"9.67 upbm affinity estimate (log intensity, higher = more binding, comparable within an allelic series)"
same,binding signal,[8],"9.58 upbm affinity estimate (log intensity, higher = more binding, comparable within an allelic series)"
same,binding signal,[26],"9.7 upbm affinity estimate (log intensity, higher = more binding, comparable within an allelic series)"
same,binding signal,[27],"6.79 upbm affinity estimate (log intensity, higher = more binding, comparable within an allelic series)"
same,binding signal,[28],"6.82 upbm affinity estimate (log intensity, higher = more binding, comparable within an allelic series)"
same,binding signal,[29],"9.83 upbm affinity estimate (log intensity, higher = more binding, comparable within an allelic series)"
same,binding signal,[10],"9.77 upbm affinity estimate (log intensity, higher = more binding, comparable within an allelic series)"
same,binding signal,[30],"6.72 upbm affinity estimate (log intensity, higher = more binding, comparable within an allelic series)"
